From PubChem BioAssay (EPA / NIEHS)
Records with an inconclusive call do not appear. Calls of active or inactive are those of the source. Rule for the calls, unless noted: active = hit-call score of the fitted dose curve at least 0.9, where 1 is the maximum; inconclusive = response in the unintended direction; inactive = score below 0.9.

Experiments:
[1] = TOX21_p53_BLA_p2_viability: Viability Assessment in the Tox21 HCT-116 p53 Agonism Beta-lactamase Assay, Phase 2 (AID 2283591);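 note: actives lower the ATP signal meaning cytotoxicity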
Procedure, shortened: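 Cytotoxicity readout: CellTiter-Glo ATP luminescence, 30 min at room temperature, after the beta-lactamase read. Cells were HCT116 exposed 16 h at 37C to compounds pin-transferred at 217-fold dilution from DMSO stocks.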

[2] = target: Cellular tumor antigen p53 (Homo sapiens) (UniProt P04637); assay: TOX21_p53_BLA_p2_ratio: Tox21 HCT-116 p53 Agonism Beta-lactamase Assay, Ratio, Phase 2 (AID 2283592)
Procedure, shortened: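 Readout: blue/green (460/530 nm) FRET emission ratio after 2 h CCF4-AM loading at room temperature, excitation 405 nm. HCT116 p53 bla cells, 16 h compound exposure at 37C, 5% CO2; agonist direction fitted against DMSO baseline.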

[3] = target: Cellular tumor antigen p53 (Homo sapiens) (UniProt P04637); assay: TOX21_p53_BLA_p3_ratio: Tox21 HCT-116 p53 Agonism Beta-lactamase Assay, Ratio, Phase 3 (AID 2283596)
Procedure, shortened: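 Cells were seeded at 4000/well, rested 5 h at 37C, then dosed with DMSO compound solutions (217-fold dilution) for 16 h. CCF4-AM substrate was loaded for 2 h at room temperature, and the 460/530 nm emission ratio was fitted for gain of signal versus DMSO.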

[4] = TOX21_p53_BLA_p4_viability: Viability Assessment in the Tox21 HCT-116 p53 Agonism Beta-lactamase Assay, Phase 4 (AID 2283597);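 note: hits lower the luminescence signal meaning cytotoxicity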
Procedure, shortened: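 ATP content by CellTiter-Glo luminescence, 30 min RT, read after the beta-lactamase ratio step. Cells: HCT116, 4000/well, compound added after 5 h, exposure 16 h at 37C. Signal loss = reduced viability.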

[5] = TOX21_p53_BLA_p5_viability: Viability Assessment in the Tox21 HCT-116 p53 Agonism Beta-lactamase Assay, Phase 5 (AID 2283600)
Procedure, shortened: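 ATP luminescence (CellTiter-Glo, 30 min, RT) served as the viability read-out, with loss of signal indicating cytotoxicity. Compounds in DMSO were pinned at a 217-fold dilution onto 4000 cells/well and incubated 16 h, 37C.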

[6] = target: Cellular tumor antigen p53 (Homo sapiens) (UniProt P04637); assay: TOX21_p53_BLA_p4_ratio: Tox21 HCT-116 p53 Agonism Beta-lactamase Assay, Ratio, Phase 4 (AID 2283601)
Procedure, shortened: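 Signal is the blue/green (460nm/530nm) ratio of cleaved versus uncleaved CCF4-AM substrate, read after 2 h substrate loading. Cells were HCT116 carrying the p53-responsive beta-lactamase reporter, dosed 16 h at 37C, 5% CO2; CellTiter-Glo measured in parallel.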

[7] = target: Cellular tumor antigen p53 (Homo sapiens) (UniProt P04637); assay: TOX21_p53_BLA_p5_ratio: Tox21 HCT-116 p53 Agonism Beta-lactamase Assay, Ratio, Phase 5 (AID 2283599)
Procedure, shortened: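 Beta-lactamase reporter ratio (blue 460 nm over green 530 nm, 405 nm excitation) after 2 h CCF4-AM loading, in HCT-116 cells exposed 16 h at 37 C to compounds pinned at 217-fold dilution. Increases relative to DMSO baseline scored.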

[8] = CCTE_Shafer_MEA_dev_firing_rate_mean: CCTE's Neural Network Formation Assay for Mean Firing Rate, Shafer Lab (AID 2284031; active = hit-call score of the fitted dose curve at least 0.9, where 1 is the maximum; inactive = score below 0.9)
Procedure, shortened: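 Steps: seed rat cortical cells (1.5 x 10^5/well) with laminin on PEI-coated MEA; dose day 0; record DIV 5/7/9/12, full media and compound exchange after DIV 5 and 9 recordings; compute well-mean firing rate AUC.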

[9] = CCTE_Shafer_MEA_dev_per_burst_spike_percent: CCTE's Neural Network Formation Assay for Percent of Spikes in a Burst, Shafer Lab (AID 2284032; active = hit-call score of the fitted dose curve at least 0.9, where 1 is the maximum; inactive = score below 0.9)
Procedure, shortened: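 Value is trapezoidal AUC over recordings on days 5, 7, 9 and 12 of the well-mean fraction of spikes falling in single-electrode bursts; rat cortical cultures exposed continuously from plating, treatment renewed DIV 5 and 9, fitted downward against DMSO.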

[10] = CCTE_Shafer_MEA_dev_active_electrodes_number: CCTE's Neural Network Formation Assay for Number of Active Electrodes, Shafer Lab (AID 2284040)
Procedure, shortened: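 Counts electrodes per well firing at least 5 spikes/min, recorded on days 5, 7, 9 and 12 in rat cortical cultures dosed continuously from plating (treatment refreshed DIV 5, 9). Value is the area under the curve over recordings, fitted downward relative to DMSO.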

[11] = CCTE_Shafer_MEA_dev_burst_rate: CCTE's Neural Network Formation Assay for Burst Rate, Shafer Lab (AID 2284042; active = hit-call score of the fitted dose curve at least 0.9, where 1 is the maximum; inactive = score below 0.9)
Procedure, shortened: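 Developmental network assay measuring how 12-day exposure of rat cortical neuron cultures alters bursting on extracellular MEA recordings. Values are AUC of well-mean burst rate across four recording days, relative to DMSO vehicle.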

[12] = CCTE_Shafer_MEA_dev_bursting_electrodes_number: CCTE's Neural Network Formation Assay for Number of Bursting Electrodes, Shafer Lab (AID 2284043)
Procedure, shortened: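 Number of electrodes reaching ≥1 burst every 2 min was recorded at DIV 5, 7, 9 and 12 and collapsed as trapezoidal area under the curve. Cultures were rat cortical neurons on MEA plates, dosed continuously from plating with medium and treatment refreshed on DIV 5 and 9.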

[13] = CCTE_Shafer_MEA_dev_per_burst_interspike_interval: CCTE's Neural Network Formation Assay for Burst Interspike Interval, Shafer Lab (AID 2284044; active = hit-call score of the fitted dose curve at least 0.9, where 1 is the maximum; inactive = score below 0.9)
Procedure, shortened: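 Readout is the average time between spikes inside single-electrode bursts, taken as a well mean across bursting electrodes. Cortical neurons from rat developed networks on MEA plates under continuous 12-day exposure; recordings on days 5, 7, 9 and 12 were integrated by trapezoidal AUC.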

[14] = CCTE_Shafer_MEA_dev_burst_duration_mean: CCTE's Neural Network Formation Assay for Mean Burst Duration, Shafer Lab (AID 2284045; active = hit-call score of the fitted dose curve at least 0.9, where 1 is the maximum; inactive = score below 0.9)
Procedure, shortened: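 Mean single-electrode burst duration (first to last spike), averaged over bursting electrodes per well, then integrated as area-under-curve across recordings at days 5, 7, 9 and 12. Rat cortical cultures on MEAs, compound present from plating, refreshed at feeds.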

[15] = CCTE_Shafer_MEA_dev_interburst_interval_mean: CCTE's Neural Network Formation Assay for Mean Interburst Interval, Shafer Lab (AID 2284046; active = hit-call score of the fitted dose curve at least 0.9, where 1 is the maximum; inactive = score below 0.9;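 note: well-mean interburst interval of bursting electrodes as AUC over four recording days; curve fitted for decrease in interburst interval relative to DMSO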)
Procedure, shortened: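 Network formation assay in primary rat cortical cultures, exposed from DIV 0 to 12. Mean interburst interval per well, integrated as AUC over four recordings.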

[16] = CCTE_Shafer_MEA_dev_inter_network_spike_interval_mean: CCTE's Neural Network Formation Assay for Mean Inter-network Spike Interval, Shafer Lab (AID 2284047; active = hit-call score of the fitted dose curve at least 0.9, where 1 is the maximum; inactive = score below 0.9)
Procedure, shortened: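 Compound was given at plating to primary rat cortical neurons and renewed with full medium changes on DIV 5 and 9. Extracellular activity was recorded on days 5, 7, 9, 12; AUC values were fitted for loss relative to DMSO control.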

[17] = CCTE_Shafer_MEA_dev_network_spike_number: CCTE's Neural Network Formation Assay for Number of Network Spikes, Shafer Lab (AID 2284048; active = hit-call score of the fitted dose curve at least 0.9, where 1 is the maximum; inactive = score below 0.9)
Procedure, shortened: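 Number of network spikes (coordinated firing across electrodes) recorded on days 5, 7, 9 and 12 and summarised as area under the curve. Rat cortical cultures on MEA, continuous compound exposure with full medium/treatment exchange at DIV 5 and 9.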

[18] = CCTE_Shafer_MEA_dev_network_spike_peak: CCTE's Neural Network Formation Assay for Mean Number of Electrodes in Network Spike, Shafer Lab (AID 2284049; active = hit-call score of the fitted dose curve at least 0.9, where 1 is the maximum; inactive = score below 0.9)
Procedure, shortened: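 Rat cortical primary culture, 1.5 x 10^5 cells/well, 48-well MEA (16 electrodes/well). Dosing day 0 through DIV 12, full media/compound exchange DIV 5, 9. AxIS adaptive spike detection; AUC over days 5/7/9/12; loss-of-signal vs DMSO.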

[19] = CCTE_Shafer_MEA_dev_spike_duration_mean: CCTE's Neural Network Formation Assay for Mean Spike Duration, Shafer Lab (AID 2284051; active = hit-call score of the fitted dose curve at least 0.9, where 1 is the maximum; inactive = score below 0.9;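 note: mean network spike duration pooled as area under curve over DIV 5 to 12 recordings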)
Procedure, shortened: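 With DMSO as baseline, loss of mean network spike duration was scored from extracellular recordings of rat cortical neurons on MEA plates. Exposure spanned plating to DIV 12; the four recording days were collapsed into one AUC value.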

[20] = CCTE_Shafer_MEA_dev_network_spike_duration_std: CCTE's Neural Network Formation Assay for Standard Deviation of Network Spike Duration, Shafer Lab (AID 2284052; active = hit-call score of the fitted dose curve at least 0.9, where 1 is the maximum; inactive = score below 0.9;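 note: hits are decreases in network spike duration SD versus DMSO vehicle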)
Procedure, shortened: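 Developing networks of rat cortical neurons were exposed over twelve days in vitro on 48-well MEA plates. Trapezoidal AUC of recordings (DIV 5–12) was analysed for signal loss relative to DMSO vehicle.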

[21] = CCTE_Shafer_MEA_dev_per_network_spike_spike_number_mean: CCTE's Neural Network Formation Assay for Mean Number of Spikes in a Network Spike, Shafer Lab (AID 2284053; active = hit-call score of the fitted dose curve at least 0.9, where 1 is the maximum; inactive = score below 0.9)
Procedure, shortened: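 First, rat cortical cells (1.5 x 10^5/well) were seeded onto MEA wells; second, dosing began at plating and was refreshed on DIV 5 and 9; finally, network-spike spike counts across DIV 5–12 were summarized as AUC.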

[22] = CCTE_Shafer_MEA_dev_per_network_spike_spike_percent: CCTE's Neural Network Formation Assay for Percent of Spikes in a Network Spike, Shafer Lab (AID 2284054; active = hit-call score of the fitted dose curve at least 0.9, where 1 is the maximum; inactive = score below 0.9)
Procedure, shortened: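 Metric: fraction of spikes falling in a 0.05 s window at network-spike peaks. Recordings were made on days 5, 7, 9 and 12 and collapsed by trapezoidal AUC. Cultures were rat cortical neurons on MEA plates, dosed continuously from plating, re-dosed at media changes.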

[23] = CCTE_Shafer_MEA_dev_LDH: CCTE's Lactate Dehydrogenase Assay for Cytotoxicity in the Neural Network Formation Assay, Shafer Lab (AID 2284068);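 note: exposure for twelve days from plating with re-dosing on DIV 5 and 9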
Procedure, shortened: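 Developing rat cortical networks on MEA plates are exposed to compound for 12 days from plating. LDH activity is measured spectrophotometrically, with DMSO as baseline.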

[24] = CCTE_Shafer_MEA_dev_mutual_information_norm: CCTE's Neural Network Formation Assay for Mutual Information Normalization, Shafer Lab (AID 2284091; active = hit-call score of the fitted dose curve at least 0.9, where 1 is the maximum; inactive = score below 0.9)
Procedure, shortened: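 Shared information across electrodes, tracked on days 5, 7, 9 and 12 of network development and collapsed as trapezoidal area under the curve. Rat cortical cultures were treated continuously from plating, with treatment renewed at feeds on DIV 5 and 9; DMSO baseline, negative-direction fit.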

[25] = CCTE_Shafer_MEA_dev_correlation_coefficient_mean: CCTE's Neural Network Formation Assay for Mean Correlation Coefficient, Shafer Lab (AID 2284093; active = hit-call score of the fitted dose curve at least 0.9, where 1 is the maximum; inactive = score below 0.9)
Procedure, shortened: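 Extracellular firing from rat cortical networks on 48-well MEAs, DMSO-referenced, negative fitting direction. Compound present from plating to DIV12; mean pairwise correlation per well integrated over DIV5–12 recordings by trapezoidal AUC.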

Measured: AC50

Chain of Cellular tumor antigen p53 (Homo sapiens) (P04637 whole entry, looked up): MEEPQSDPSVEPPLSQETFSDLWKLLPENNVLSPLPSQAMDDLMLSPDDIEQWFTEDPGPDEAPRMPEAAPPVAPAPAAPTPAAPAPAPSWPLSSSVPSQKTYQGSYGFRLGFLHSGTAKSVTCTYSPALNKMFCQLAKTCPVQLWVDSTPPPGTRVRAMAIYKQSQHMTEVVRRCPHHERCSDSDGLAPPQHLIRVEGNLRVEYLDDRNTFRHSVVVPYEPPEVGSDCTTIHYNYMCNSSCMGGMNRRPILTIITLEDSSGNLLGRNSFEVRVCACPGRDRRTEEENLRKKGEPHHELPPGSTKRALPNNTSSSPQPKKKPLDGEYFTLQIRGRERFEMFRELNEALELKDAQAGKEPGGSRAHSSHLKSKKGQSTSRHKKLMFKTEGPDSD

C1CCC2OC2C1 (centres undefined)
inactive: [1] | [2] | [3] | [4] | [5] | [6]

c1cc2ccc3ccc4ccc5cccc6c(c1)c2c3c4c56
active: [2] 1.94 µM | [7] 2.79 µM
inactive: all other assays above

CNCC[C@@H](Oc1ccccc1C)c1ccccc1
inactive: [1] | [2] | [3] | [4] | [7] | [6]

CCC(=O)c1c(O)cc(O)cc1O
inactive: [1] | [2] | [3] | [4] | [7] | [6]

CCC(=O)Oc1ccc2c(c1)CC[C@@H]1[C@@H]2CC[C@]2(C)[C@@H](OC(=O)CC)CC[C@@H]12
inactive: [1] | [2] | [3] | [4] | [5]

O=NN(CCCl)C(=O)NCCCl
inactive: [1] | [2] | [3] | [4] | [7] | [6]

CCOc1cc(OCC)c(C(C)=O)cc1OCC
inactive: [1] | [2] | [3] | [4] | [5]

N[C@@H](CSSC[C@H](N)C(=O)O)C(=O)O
inactive: [1] | [2] | [3] | [4] | [7] | [5] | [6]

N#C/C(=C1\SCC(c2ccccc2Cl)S1)n1ccnc1 (centres undefined)
inactive: [1] | [2] | [3] | [4] | [7] | [6]

O=Cc1cccc(Br)c1
inactive: [1] | [2] | [3] | [4] | [7] | [6]

NCC(O)CC(=O)O (centres undefined)
inactive: [1] | [2] | [3] | [4] | [7] | [6]
